Data: PubChem BioAssay AID624377 (The Scripps Research Institute Molecular Screening Center, 2012)
The campaign covered roughly 360,000 compounds. About 680 (0.19%) were called active. The entries come from a sample that favours actives as a whole. Values without a mark were called inactive. Rule as the data show it: active = inhibition above about 25%; inactive = the rest.

target: Arf-GAP with SH3 domain, ANK repeat and PH domain-containing protein 1 (Homo sapiens) (UniProt Q9ULH1); assay: blockers of ASAP1-stimulated ARF1 GTP hydrolysis – biochemical, fluorescence polarization, primary screen (AID 624377); settings: GDP FP detection, at 16.5 µM, stronger effect = higher value;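 also: 0% = vehicle with enzyme and substrate and 100% = no enzyme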
Sequence (Q9ULH1 325-724 limits assumed): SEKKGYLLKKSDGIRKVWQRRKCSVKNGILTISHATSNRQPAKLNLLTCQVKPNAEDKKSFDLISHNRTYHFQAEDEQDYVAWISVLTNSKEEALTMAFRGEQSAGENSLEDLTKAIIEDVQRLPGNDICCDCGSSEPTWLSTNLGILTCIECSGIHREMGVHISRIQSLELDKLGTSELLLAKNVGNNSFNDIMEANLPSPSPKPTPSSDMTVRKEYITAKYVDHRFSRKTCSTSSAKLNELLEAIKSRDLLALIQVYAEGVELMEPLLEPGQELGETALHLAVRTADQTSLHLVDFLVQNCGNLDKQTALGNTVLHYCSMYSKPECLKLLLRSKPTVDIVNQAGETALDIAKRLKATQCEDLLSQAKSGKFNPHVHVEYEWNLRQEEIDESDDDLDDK

| Structure (SMILES) | inhibition |
| --- | --- |
| COc1ccccc1Cc1c(-c2ccc(F)cc2)nc2ccc(C)cn12 | -3.6% |
| CCOC(=O)N1CCN(C(=O)C[C@H]2C[C@@]3(C(=O)OC)C(=C[C@H](C4CCCC4)O[C@@H]3C)N(Cc3ccccc3)C2=O)CC1 | -6.46% |
| C[C@H](O)[C@@H]1C(=O)N2CCc3c([nH]c4c(-c5ccc6c(c5)OCO6)cccc34)[C@@H]2C[C@@H]1N(C)C(=O)c1ccco1 | -3.66% |
| COc1ccc(/C=N/Nc2ncnc3sc4c(c23)CCCC4)cc1O | 27.3% (active) |
| COCc1cc(N2CCN(C(=O)OC(C)(C)C)C[C@@H]2C)ccc1N1CCN(Cc2ccccc2)[C@H](C)C1 | -0.13% |
| CCc1c(-c2ccccc2OC)ncn1CCc1ccccc1OC | 8.29% |
| CCOC(=O)Cn1c2c(n(-c3ccc(F)cc3)c1=O)C=C(c1ccccc1)[C@@H](C)C(C(=O)N(C)C1CCCCC1)=C2 | -1.25% |
| CC(=O)Nc1cccc(-c2cc(NC(C)=O)c3ncc(-c4ccccc4)n3c2)c1 | -3.7% |
| CC[C@H](C)[C@H]1CNC(=O)C(=O)N1CC1CCN(CCc2ccc(OC)c(OC)c2)CC1 | -3.91% |
| COC(=O)C(C(=O)OC)c1ccccc1NS(=O)(=O)c1cccc2ccccc12 | -1.63% |
| COC(=O)C1=C(C)NC(=O)/C1=C/c1ccc(CNS(=O)(=O)c2ccc(C)cc2)o1 | -2.9% |
| Cc1ccc(NC(=O)N2c3ccccc3SC2c2ccco2)c(C)c1 (centres undefined) | 0.24% |
| COc1ccc(C2=CN(Cc3ccccc3)C(c3ccc(OC)cc3)CC2=O)cc1 (centres undefined) | 12.3% |
| COC(=O)Nc1nc2ccc(C(=O)C3CC3)cc2[nH]1 | 3.58% |
| CN1CCCCC(NC(=O)C(C)(C)C)C1=O (centres undefined) | -1.72% |
| O=C(N[C@H](Cc1ccccc1)C(=O)N1CCCN(Cc2cccs2)CC1)[C@H]1O[C@@H](n2ccc(=O)[nH]c2=O)[C@H](O)[C@@H]1O | -8.2% |
| COC(=O)C1=C(C)N(Cc2ccc(F)cc2)C(=S)NC1c1cccc(Cl)c1 (centres undefined) | -11.5% |
| CCOC(=O)C1CSCCS(=O)(=O)N1Cc1ccc(Cl)cc1 (centres undefined) | 1.02% |
| COC(=O)C1=C(C)N(Cc2ccccc2C(F)(F)F)C(=NCc2ccc(C(F)(F)F)cc2)NC1c1ccc(F)cc1 (centres undefined) | 8.73% |
| COC(=O)[C@]12C[C@H](CC(=O)NCCCCc3ccccc3)C(=O)N(Cc3ccc4c(c3)OCO4)C1=C[C@H](C(C)(C)C)O[C@@H]2C | -6.7% |
| Nc1[nH]c(C(=O)c2ccc(Br)cc2)c(-c2ccc3c(c2)OCO3)c1C(=O)NCCc1c[nH]c2ccccc12 | 9.33% |
| CCOC(=O)CNC(=O)N(C)[C@H]1C[C@H]2c3[nH]c4c(-c5ccc6c(c5)OCO6)cccc4c3CCN2C(=O)[C@H]1[C@H](C)O | -4.88% |
| COc1cccc(-c2cc(CNC(=O)[C@@H](Cc3ccccc3)NC(=O)[C@H]3O[C@@H](n4cnc(C(N)=O)n4)[C@H](O)[C@@H]3O)no2)c1 | 0.63% |
| COC(=O)c1sc(N2CCN(Cc3ccccc3)CC2)nc1N | 6.27% |
| O=C1Nc2ccccc2C1=NN=Cc1ccco1 | 1.27% |

| Structure (SMILES) | inhibition |
| --- | --- |
| COc1ccc(NC(=O)N(C)C[C@@H]2OCCCC[C@@H](C)Oc3ccc(NC(=O)NC4CCCCC4)cc3C(=O)N([C@H](C)CO)C[C@@H]2C)cc1 | -0.3% |
| COC(=O)C1=C(C)N(Cc2ccc(C(F)(F)F)cc2)C(=NCc2ccc(C(F)(F)F)cc2)NC1c1cccc(Cl)c1 (centres undefined) | 1.4% |
| CCOC(=O)c1ccc(NC(=O)c2c(N)n(C)c(=O)[nH]c2=O)cc1 | 10.2% |
| Nc1nc2c(ncn2[C@@H]2O[C@H](C(=O)N[C@H](Cc3ccccc3)C(=O)NCC3CCCCC3)[C@@H](O)[C@H]2O)c(=O)[nH]1 | 5.87% |
| CN(CCO)c1ccc(/C=N/Nc2nncc3ccccc23)cc1 | 4.89% |
| COC(=O)c1c(-c2ccc(OC)cc2)c2c(c3c4cc(OC)ccc4n(S(=O)(=O)c4ccc(F)cc4)c13)C(=O)N(C)C2 | -0.62% |
| C[C@H]1CN([C@@H](C)CO)C(=O)CCCn2nncc2CO[C@@H]1CN(C)C(=O)Nc1ccc(N2CCN(C)CC2)cc1 | 6.23% |
| CC(C)[C@H]1COCCS(=O)(=O)N1Cc1ccccc1-c1cccc2c1sc1ccccc12 | -8.72% |
| COC(=O)[C@]12C[C@H](CC(=O)NCc3cccc(C(F)(F)F)c3)C(=O)N(Cc3ccc4c(c3)OCO4)C1=C[C@H](COCc1ccccc1)O[C@@H]2C | 2.38% |
| O=S(=O)(c1cccs1)N1CCCc2nc(-c3ccc(Br)cc3)ccc21 | 0.45% |
| CC1CCN(C(=O)c2ncn3c2C(=O)N[C@@H](C)C3)CC1 | 1.95% |
| CCCc1ccc(OCc2ccc(C(=O)N/N=C/c3cccc([N+](=O)[O-])c3)o2)c(OC)c1 | -0.67% |
| CC(C)(C)c1ccc(S(=O)(=O)NCC2CCN(C(=O)C(=O)c3cc4ccccc4o3)CC2)cc1 | -6.17% |
| CC(=NNC(=O)c1ccncc1)c1ccc(Cl)c(Cl)c1 | -23.7% |
| c1ccc(-c2cc(-c3nnc4sc(-c5ccccn5)nn34)[nH]n2)cc1 | 28.1% (active) |
| CC(=O)Nc1cc(-c2ccc(N3CCN(C)CC3)cc2)cn2c(-c3ccc(F)cc3)cnc12 | 24.7% (active) |
| Clc1cccc2c1C1CC2CCN1Cc1ccccc1 (centres undefined) | -8.11% |
| CN(C)C(=O)c1cccc(-c2cnc3c(NC=O)cc(-c4ccc(C(=O)N5CCOCC5)cc4)cn23)c1 | -9.18% |
| COCCNC(=S)N(C)[C@H]1C[C@H]2c3[nH]c4ccccc4c3CCN2C[C@H]1[C@H](C)O | 6.89% |
| Cc1ccc2nc(SCC(=O)N3CCN(c4ccccc4)CC3)nc(=O)n2c1 | 14.1% |
| CC(=O)N1C[C@@H](CO)[C@@H](N(C)C(=O)C(C)(C)C)C[C@H]1c1ccccc1Br | -5.76% |
| COC(=O)Cc1nnn2c1[C@H](C)[C@@H](OC)c1cc(Br)ccc1-2 | 8.77% |
| Cc1ccccc1C(=O)N[C@H](C(=O)N1CCC[C@H]1C(=O)NCc1ccccc1)C(C)C | -8.79% |
| OCCNCCOc1ccc(Cl)c(Cl)c1 | -8.06% |
